Hit rate of the full screen: of about 4,800 compounds, about 420 (8.8%) showed an effect of 50% or more. Only a selection was taken, and strong results are over-represented in it overall.
These compounds were tested on Plasmodium falciparum (assay: Confirmatory screen in NF54 nanoGlo assay, in single point, at 2uM, 72h). Conditions: timepoint 72 hour.
Assay type: functional, Erythrocyte
For `O=C(Nc1[nH]c(=O)ncc1F)c1cccc2ccccc12`, the “% Inhibition” value was 84%. For `CCN1CC(=O)N[C@H]2CN(C(=O)CCn3ccnc3C)CC[C@@H]2OCc2cccc(c2)Oc2cc(OC(C)C)cc(c2)C1=O`, the “% Inhibition” value was 9%. For `CC(C)[C@H](Nc1ccc2nccnc2n1)c1nnc2n1CCC2`, the “% Inhibition” value was -8%. With `O=C(N[C@@H](N1CCCCC1)C(Cl)(Cl)Cl)c1cccnc1` the “% Inhibition” value was 2%. In the case of `Cc1nn(C)c2c(N3CCOCC3)nc(C3CC3)nc12`, the “% Inhibition” value is reported as -8%. In the case of `Cc1ccc(O)c(CNCC2(c3ccccc3Cl)CCOCC2)n1`, the “% Inhibition” value is reported as 99%. For `COCc1nsc(N2CCC(c3ccccc3)CC2C)n1` (configuration not stated), the “% Inhibition” value was 1%. `CCCC[C@H](Oc1ccc(C(C)(C)CC)cc1C(C)(C)CC)C(=O)Nc1ccc(NC(=O)C(F)(F)C(F)(F)C(F)(F)F)c(O)c1` was tested, and the “% Inhibition” value was 30%. For `Cc1nccc(N(C)C2CC(Oc3ccccc3)C2(C)C)n1` (configuration not stated), the “% Inhibition” value was -5%. `CC[C@@H](CO)NC(=O)Nc1ccc(Cl)cc1` was tested, and the “% Inhibition” value was 6%. With `CCNC(=O)c1nc(-c2ccncc2)cs1` the “% Inhibition” value was -21%. For `Cc1ccc([C@@H]2CC(=O)Nc3nc(N4CCN(CCO)CC4)nc(O)c32)cc1`, the “% Inhibition” value was 2%. With `O=C(c1cnc2ccc(F)cc2c1N1CCC(Cc2ccccc2)CC1)N1CCCC1` the “% Inhibition” value was 2%. In the case of `Fc1ccccc1N1CCN(C2CCN(Cc3c[nH]c4ccccc34)CC2)CC1`, the “% Inhibition” value is reported as 4%. For `CCc1n[nH]c(=O)c(C(=O)Nc2cnc3[nH]nc(C)c3c2)c1CC`, the “% Inhibition” value was -1%. With `Cc1ccc(S(=O)(=O)Nc2cc3nc4ccccc4nc3n2CCc2ccccc2)cc1` the “% Inhibition” value was 100%. `O=C(NC1CCN(Cc2ccccc2)CC1)c1cncc(O)c1` was tested, and the “% Inhibition” value was -10%. In the case of `CC[C@H]1C[C@@H]1CNC(=O)c1cccc(NC(=O)c2ccco2)c1`, the “% Inhibition” value is reported as -7%. With `COc1ccc(CCNC(=O)c2cc3c(=O)[nH]c(C)cn3n2)cc1OC` the “% Inhibition” value was 67%. For `COc1ccc2c(NC(=O)Cc3c(C)noc3C)n[nH]c2c1`, the “% Inhibition” value was 0%. For `CC(C)c1ccc(-c2n[nH]nc2C(=O)c2ccccc2N)cc1`, the “% Inhibition” value was -1%. In the case of `O=C(Nc1ccccc1)c1cccc(CN2CCN3CCOC[C@@H]3C2)c1`, the “% Inhibition” value is reported as -5%. `O=C(Cc1cc(F)c(F)cc1F)N1CCOC[C@H]1c1ncon1` was tested, and the “% Inhibition” value was -3%. With `Nc1c(-c2nc3ccccc3[nH]2)c2nc3ccccc3nc2n1Cc1ccccc1F` the “% Inhibition” value was 64%. With `Cc1cncc(C(=O)N2CC(n3cnnc3C)C2)c1` the “% Inhibition” value was -19%. In the case of `Clc1ccccc1COc1ccc(CNC2CCCCC2)cc1`, the “% Inhibition” value is reported as -2%. In the case of `COc1ccc(-[n+]2c(-c3ccc(-c4ccccc4)cc3)cn3c2COCC3)cc1`, the “% Inhibition” value is reported as 66%. With `CC1(C)CN(C(=O)CN2CCOCC2=O)C2CCCC21` (configuration not stated) the “% Inhibition” value was -16%. With `Cc1c(-c2nn3c(Cc4ccc(Cl)cc4)nnc3s2)cnn1-c1ccccc1` the “% Inhibition” value was -16%. In the case of `c1ccc(-c2noc(-c3ccc(NC4CCCCC4)nn3)n2)cc1`, the “% Inhibition” value is reported as 55%. For `COc1ccc(OCC(=O)Nc2ccc(N3CCn4c(nc5ccccc54)C3)cc2Cl)cc1`, the “% Inhibition” value was -8%. With `COc1cccc(S(=O)(=O)N2CCCN(Cc3ccncc3)[C@H](c3ccccc3)CC(=O)NCC2)c1` the “% Inhibition” value was 92%. `CC(=O)Nn1ccc2nc(N3CCOCC3)ncc2c1=O` was tested, and the “% Inhibition” value was -7%. With `Cc1nn(C)cc1-c1nn(-c2nc(C3CC3)cc(C(F)(F)F)n2)c(-c2cn(C)nc2C)c1C` the “% Inhibition” value was 16%. In the case of `COc1cccc(CNC(=O)CCC(=O)N(c2ccccc2)c2ccccc2)c1`, the “% Inhibition” value is reported as 7%. For `CCc1ccc([C@H]2NCCc3[nH]cnc32)nc1`, the “% Inhibition” value was 29%. For `O=C(CCC(=O)c1ccc(F)cc1F)NS(=O)(=O)c1cccnc1`, the “% Inhibition” value was -4%. In the case of `Cc1ccc(C(=O)C[n+]2cc(-c3ccc(-c4ccccc4)cc3)n(C)c2N)cc1`, the “% Inhibition” value is reported as 4%. `C[C@@]1(C(=O)NCc2ccccc2)Cn2nc(-c3ccccc3)cc2C(=O)N1c1ccc2c(c1)OCCO2` was tested, and the “% Inhibition” value was 58%. With `CCc1ccc(CS(=O)(=O)NC(=O)c2cn3ccnc3s2)cc1` the “% Inhibition” value was 6%. `Cc1nc(COc2nc(C(C)(C)C)no2)cs1` was tested, and the “% Inhibition” value was -10%. With `COc1ccc(CCNc2nc(-c3ccc(OC)cc3F)c3c(N)n(-c4ccc(Cl)cc4)nc3n2)cc1` the “% Inhibition” value was 59%. `COc1ccc(CN(Cc2ccncc2)CC2CCN(C3CCN(C)CC3)CC2)c(F)c1` was tested, and the “% Inhibition” value was 85%. `Clc1ccccc1-c1c[nH]c([C@@H]2CCCN2)n1` was tested, and the “% Inhibition” value was 5%. In the case of `CCS(=O)(=O)N1CCN(c2c(C)n(-c3ccccc3)c(=O)n(C)c2=O)CC1`, the “% Inhibition” value is reported as 2%. With `COc1cccc(C(=O)N2CCC(c3nc(-c4ccc5c(c4)OCO5)no3)CC2)c1OC` the “% Inhibition” value was -3%. With `COc1ccc(-n2nnnc2[C@@H](NCCc2c[nH]c3ccccc23)C(C)C)cc1` the “% Inhibition” value was -1%. With `Cc1nnc(Cn2ncnc2-c2ccccc2Cl)o1` the “% Inhibition” value was -3%. `COc1cccc(-c2nc3n(c2C(=O)NCC(C)C)CCS3(=O)=O)c1` was tested, and the “% Inhibition” value was -2%. In the case of `CC1(C)C[C@@H](NC(=O)c2cc3[nH]cnc3cc2F)CCO1`, the “% Inhibition” value is reported as 7%. With `COc1cc([C@@H]2C=C(c3ccc(Cl)cc3)Nc3ncnn32)ccc1OCc1ccc(Cl)cc1` the “% Inhibition” value was 3%. For `CCc1cc(=O)[nH]c(-n2nc(C3CC3)cc2NC(=O)C2CCCCC2)n1`, the “% Inhibition” value was 88%. For `CN1CCC(N2CCC(CN(Cc3ccncc3)Cc3c(F)cccc3Cl)CC2)CC1`, the “% Inhibition” value was 23%. `C=CCNC(=O)c1cc(Br)cc(Br)c1OC` was tested, and the “% Inhibition” value was 6%. In the case of `COc1ccc(-c2nccn3cc(C(=O)NCCN(C)C4CCCCC4)nc23)cc1`, the “% Inhibition” value is reported as 6%. With `CCc1nc(NS(=O)(=O)c2cc(Cl)sc2Cl)no1` the “% Inhibition” value was -4%. In the case of `COc1ccc(CC(=O)Nc2cc(C)n(-c3cccc(Cl)c3)n2)cc1`, the “% Inhibition” value is reported as 81%. In the case of `Cc1ccc(S(=O)(=O)c2ccc3c(c2)Oc2ccccc2N3)cc1`, the “% Inhibition” value is reported as -10%. In the case of `CCO[C@@H](C)C(=O)Nc1n[nH]c(Cc2cccc(F)c2)n1`, the “% Inhibition” value is reported as -1%. In the case of `CCN(CCc1ccncc1)S(=O)(=O)c1ccc(N2C(=O)CCS2(=O)=O)cc1C`, the “% Inhibition” value is reported as 6%. With `CC1(C)Oc2ccc(NC(=O)COc3ccccc3)cc2NC1=O` the “% Inhibition” value was 11%. `Cc1cc(F)ccc1CS(=O)(=O)N1CCC(CN2CCOCC2)CC1` was tested, and the “% Inhibition” value was -8%. With `COCCCN(Cc1c(C)nn(-c2cccc(F)c2)c1N1CCN(C)CC1)S(=O)(=O)c1ccc2ccccc2c1` the “% Inhibition” value was 7%. `O=C(CN1CCOC2CCCCC21)N1CCOC2CCCCC21` (configuration not stated) was tested, and the “% Inhibition” value was -9%. In the case of `O=C(NC[C@H]1CCCO1)N1CCN(c2nccs2)C(=O)C1`, the “% Inhibition” value is reported as 1%. For `Cc1cc(NC(=O)c2ccccn2)n(-c2nc3ccccc3o2)n1`, the “% Inhibition” value was 88%. For `O=C(Nc1cccc2cccnc12)N1CCOCC1CC(O)c1cccs1` (configuration not stated), the “% Inhibition” value was 0%. In the case of `Cc1cc(CN(C)c2cc(C3CC3)nc(N(C)Cc3cc(C)on3)n2)no1`, the “% Inhibition” value is reported as -13%. `CC[C@H](C)NS(=O)(=O)c1cccc(N)c1` was tested, and the “% Inhibition” value was -4%. `Cc1ccc(C)c(S(=O)(=O)NCCNc2ccc(Nc3ccncc3)nn2)c1` was tested, and the “% Inhibition” value was 28%. For `CCn1nccc1CNc1cc(Cl)cc2c1OCC2`, the “% Inhibition” value was -8%. For `Cc1nn(C)c(C)c1S(=O)(=O)N1CC[C@]2(CCN(c3cccnc3)C2)C1`, the “% Inhibition” value was 1%. For `Cc1ccc(COc2cccc(CNC3CC3)c2)cc1`, the “% Inhibition” value was -7%. For `Cc1ccccc1Cn1nc2ccc(S(=O)(=O)N3CCOCC3)cn2c1=O`, the “% Inhibition” value was 4%. With `Cc1cccc(NC(=O)c2cc(C)nc3c2c(C)nn3-c2ccc(F)cc2)c1` the “% Inhibition” value was -2%. For `COc1cccc([C@H]2CC(=O)Nc3nc(N4CCCCC4)sc32)c1`, the “% Inhibition” value was 6%. For `CC[n+]1c(/C=C/N(C)c2ccccc2)oc2ccc(-c3ccccc3)cc21`, the “% Inhibition” value was 89%. With `C[C@H](C#N)CNc1ncc(Br)cn1` the “% Inhibition” value was 1%. `CC(C)n1[nH]c(=O)c2c(C3CCCCC3)c3sc(=O)[nH]c3nc21` was tested, and the “% Inhibition” value was -3%. In the case of `O=C(Nc1ccc(C2(c3ccc(NC(=O)c4ccc(F)cc4)cc3)c3ccccc3C(=O)c3ccccc32)cc1)c1ccc(F)cc1`, the “% Inhibition” value is reported as 67%. `Cc1noc(C)c1CC(=O)Nc1cccc(-c2nnco2)c1` was tested, and the “% Inhibition” value was 3%. With `CC(=O)N(Cc1ccccc1OCc1c(Cl)cccc1Cl)c1ccc2oc(-c3ccccc3)nc2c1` the “% Inhibition” value was -13%. `O[C@@H](CNCc1ccsc1C(F)(F)F)c1cc(Cl)c2c(c1)OCCO2` was tested, and the “% Inhibition” value was 32%. `COc1ccc2c(O)cc(-c3ccccc3)nc2c1` was tested, and the “% Inhibition” value was -2%. `C[C@@H](C(=O)Nc1cccc2ccccc12)c1ccc(-c2ccccc2)c(F)c1` was tested, and the “% Inhibition” value was -11%. For `O=C(N[C@@H](Cn1nccn1)c1ccccc1)c1cc(Br)ccc1Cl`, the “% Inhibition” value was 65%. In the case of `Fc1cccc(Br)c1C1CC(c2cccnc2)Nc2ncnn21` (configuration not stated), the “% Inhibition” value is reported as -9%. With `CC(NCC(O)Cn1c(-c2ccccc2)c(-c2ccccc2)c2ccc3ccccc3c21)c1ccccc1` (configuration not stated) the “% Inhibition” value was 88%. `CS(=O)(=O)N1C[C@@H]2CCCN2c2cc(C(F)(F)F)ccc21` was tested, and the “% Inhibition” value was 4%. In the case of `COc1ccc(C2=CN(CC(=O)c3ccc(Cl)cc3)C3=CCCCCN23)cc1`, the “% Inhibition” value is reported as 47%. In the case of `Cc1ccc(S(=O)(=O)N2CCCC(=O)c3ccccc32)cc1`, the “% Inhibition” value is reported as -3%. In the case of `C=CCN1C(=O)OC(C)(CCC=C(C)C)C1(C)O` (configuration not stated), the “% Inhibition” value is reported as 9%. For `O=C(Nc1cccc2cccnc12)c1ccccn1`, the “% Inhibition” value was 80%. For `CC(C)C(=O)Nc1ccc(-c2cc(-c3ccc(NC(=O)C(C)C)cc3)nc(-c3ccncc3)n2)cc1`, the “% Inhibition” value was 56%. `C[C@H](O)CNCc1ccc(Cl)cc1Cl` was tested, and the “% Inhibition” value was -8%. For `CCNC(=O)C(=O)NCc1ccc(OC)cc1`, the “% Inhibition” value was -17%. For `COc1ccc(NC(=O)Cc2c(C)nn(-c3nc(C)cs3)c2O)c(OC)c1`, the “% Inhibition” value was -7%.

Source: ChEMBL document CHEMBL4888484, “Replenishing the malaria drug discovery pipeline: Screening and hit evaluation of the MMV Hit Generation Library 1 (HGL1) against asexual blood stage Plasmodium falciparum ,using a nano luciferase reporter read-out” (2022)
